# Measurements as given in PubChem BioAssay (NCATS).
# Inconclusive results are not listed. Calls of active or inactive are those of the source. The call rests on the fitted dose curve; in most records, active means well fitted inhibition curve with a large enough effect; inconclusive means small, poorly fitted or top-dose-only effect; inactive means flat fitted curve, though single readings scatter.
# Test system: KB-3-1
# Assay: Cytotoxic Profiling of Annotated Libraries Using Quantitative High-Throughput Screening (AID 1296008); further: nearly all actives have a fitted effect of over 60% in size
# Conditions: Five cell lines viability, CellTiter-Glo ATP luminescence, 48-72 h; max response: active compounds read low
# Outline: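 Cytotoxicity was measured as CellTiter-Glo ATP luminescence, read after 10 min at room temperature. Compound treatment of the cells lasted 48 or 72 hr at 37 degrees Celsius in a qHTS format.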
# On the % scale 0 is the no-effect control and ±100 the full control effect.
row,SMILES,max response
1,CN1C(CSCC(F)(F)F)Nc2cc(Cl)c(S(N)(=O)=O)cc2S1(=O)=O (stereo not given),38.2% (inactive)
2,Cc1ccccc1N1CCN(CCc2nnc3n2CCCC3)CC1,-5.62% (inactive)
3,O=C(O)c1[nH]n(-c2ccc(S(=O)(=O)O)cc2)c(=O)c1N=Nc1ccc(S(=O)(=O)O)cc1,3.04% (inactive)
4,C[N+](C)(CCOc1ccccc1)Cc1cccs1,-7.87% (inactive)
5,CC(=O)CC/C=C(\C)CC/C=C(\C)CC/C=C(\C)CCC=C(C)C,-13.4% (inactive)
6,CCCCC(CC)COC(=O)c1ccccc1C(=O)O (stereo not given),-15.1% (inactive)
7,CC(=O)OCC[N+](C)(C)C,2.39% (inactive)
8,CCOc1ccc(NS(=O)(=O)c2ccc(N)cc2)nn1,-7.66% (inactive)
9,CC(C)C(C)(C)C(C)(C)C(C)(C)S,-15.8% (inactive)
10,C=CCOc1cc(Cl)ccc1C(=O)NCCN(CC)CC,6.3% (inactive)
11,Cn1cc(S(C)=O)c(=O)c2ccc(F)cc21 (stereo not given),2.67% (inactive)
12,Nc1nnnn1-c1ccccc1,7.05% (inactive)
13,OC[C@]1(O)OC[C@@H](O)[C@H](O)[C@@H]1O,-6.46% (inactive)
14,O=C(O)Cc1ccc(OCCNC[C@H](O)c2ccccc2)cc1,-1.64% (inactive)
15,O=C(O)c1ccccc1S,-5.69% (inactive)
